The text below walks through data of PubChem BioAssay (NCI).

Among the test systems are HCT-15 colon; HT29 colon; SNB-75 CNS; SNB-19 CNS; U251 CNS; PC-3 prostate; SK-MEL-5 melanoma; UACC-62 melanoma; SK-MEL-28 melanoma; SK-MEL-2 melanoma; EKVX NSCLC; SN12C renal; UO-31 renal; TK-10 renal; ACHN renal; CAKI-1 renal; A498 renal; CCRF-CEM leukemia; MOLT-4 leukemia; LOX IMVI melanoma.
Holding throughout (experiment): NCI-60 one-dose screen, 48 h (100 = growth as untreated, 0 = no growth, -100 = all killed)
Conditions in all cases: 10 µM unless noted

The panel holds about 83,000 compounds, 20% with a hit somewhere; the sample as a whole holds those more often.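 Plates (96-well) were seeded with cells, treated with compound at one concentration, and incubated for 48 hours before percent growth was determined.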 Values without a mark were called inactive. Active and inactive are the calls of the source. The calls were made as follows: active = growth percent below 10; inactive = the rest.

In the case of `CSc1nn2c(-c3cc4cc(Br)ccc4oc3=O)ccnc2c1C#N`, the growth was 102% with HCT-15 colon; 114% in the experiment on HT29 colon; 90.5% in the experiment with SNB-75 CNS; 105% in the experiment with SNB-19 CNS; 102% in the experiment with U251 CNS; 105% in the experiment on PC-3 prostate. Also, the growth with SK-MEL-5 melanoma was 101%; with UACC-62 melanoma it was 99.7%; with SK-MEL-28 melanoma, 105%; in the experiment with SK-MEL-2 melanoma it was 104%; in the experiment with EKVX NSCLC, 92.2%; with SN12C renal it was 102%. Moreover, the growth in the experiment with UO-31 renal was 89.8%; with TK-10 renal it was 157%; in the experiment with ACHN renal, 105%; with CAKI-1 renal, 92.9%; in the experiment on A498 renal, 104%; in the experiment with CCRF-CEM leukemia, 101%. The growth with MOLT-4 leukemia was 104%.
As for `CC/C(=C(/c1ccc(Cl)cc1)c1ccc(OCCN2CCCC2)cc1)c1ccccc1`, the growth in the experiment with HCT-15 colon is 6.41% (active); with HT29 colon, -25.4% (active); in the experiment with SNB-75 CNS, 96.3%; in the experiment on SNB-19 CNS, 60.6%; in the experiment with U251 CNS, 32.1%; in the experiment with PC-3 prostate, 40.4%. Further, the growth is 22.4% in the experiment on SK-MEL-5 melanoma; 79.2% in the experiment with UACC-62 melanoma; 32.4% in the experiment with LOX IMVI melanoma; 76.9% with SK-MEL-28 melanoma; 88% in the experiment with SK-MEL-2 melanoma; 59.3% in the experiment on EKVX NSCLC. The growth in the experiment with SN12C renal was 69.3%; with UO-31 renal, 66.2%; in the experiment on TK-10 renal it was 93.5%; in the experiment with ACHN renal it was 87.9%; with CAKI-1 renal, 61.6%; in the experiment on A498 renal, 79.7%. For the same compound, the growth was 36.9% with CCRF-CEM leukemia and 42.8% with MOLT-4 leukemia.
Take `COC(=O)[C@H]1Cc2c([nH]c3ccccc23)[C@H](c2ccc3c(c2)OCO3)N1`: the growth with HCT-15 colon was 100%; with HT29 colon it was 106%; in the experiment with SNB-75 CNS, 74.8%; with SNB-19 CNS it was 96.4%; in the experiment on U251 CNS it was 96.8%; with PC-3 prostate, 93.2%. In addition, the growth was 101% in the experiment with SK-MEL-5 melanoma; 88.1% in the experiment with UACC-62 melanoma; 93.6% in the experiment with LOX IMVI melanoma; 108% in the experiment on SK-MEL-28 melanoma; 113% in the experiment on SK-MEL-2 melanoma; 95.5% in the experiment on EKVX NSCLC. The growth in the experiment with SN12C renal was 100%; in the experiment with UO-31 renal, 80.2%; with TK-10 renal it was 96%; in the experiment on ACHN renal, 98.4%; with CAKI-1 renal, 82.3%; in the experiment on A498 renal, 97.5%. Also, the growth with CCRF-CEM leukemia is 96.4%; with MOLT-4 leukemia, 100%.
For the compound `Cc1ccc(Nc2nc(N)nc(N)c2N=O)cc1Cl`, the growth with HCT-15 colon is 70.6%; with HT29 colon, 64.3%; with SNB-75 CNS, 49.5%; in the experiment on SNB-19 CNS it was 97.5%; in the experiment on U251 CNS, 87%; in the experiment on PC-3 prostate, 70.8%. The growth with SK-MEL-5 melanoma is 93.5%; in the experiment on UACC-62 melanoma it was 84.6%; with LOX IMVI melanoma it was 65.4%; in the experiment with SK-MEL-28 melanoma, 93.5%; with SK-MEL-2 melanoma, 85.8%; in the experiment with EKVX NSCLC, 81.5%. The growth in the experiment on SN12C renal was 90%; in the experiment on UO-31 renal, 56.5%; with TK-10 renal, 96.2%; in the experiment with ACHN renal, 72.2%; in the experiment on CAKI-1 renal, 82.2%; in the experiment on A498 renal, 119%. Further, the results for the growth in the experiment on CCRF-CEM leukemia and with MOLT-4 leukemia were 89.8% and 68.7%, respectively.
Turning to `O=C1C(c2c(O)[nH]c3ncccc23)=Nc2ccccc21`, the growth was 77.9% in the experiment on HCT-15 colon; 93.8% in the experiment with HT29 colon; 68.1% in the experiment with SNB-75 CNS; 96.4% with SNB-19 CNS; 88.2% in the experiment with U251 CNS; 73% in the experiment with PC-3 prostate. Also, the growth with SK-MEL-5 melanoma was 75.4%; in the experiment on UACC-62 melanoma, 79.6%; in the experiment on LOX IMVI melanoma, 76.3%; in the experiment with SK-MEL-28 melanoma it was 123%; in the experiment on SK-MEL-2 melanoma it was 43.4%; in the experiment on EKVX NSCLC, 30.6%. In addition, the growth in the experiment with SN12C renal was 90.6%; in the experiment with UO-31 renal, 46.2%; in the experiment with TK-10 renal, 56.4%; in the experiment with ACHN renal it was 51.5%; in the experiment on CAKI-1 renal, 53.7%; in the experiment with A498 renal, 117%. Also, the values for the growth with CCRF-CEM leukemia and in the experiment on MOLT-4 leukemia were 88.4% and 85.4%, respectively.
For `O=c1oc2ccccc2cc1-c1nn(-c2ccccc2)cc1/C=N/Nc1nc(-c2ccccc2)c(N=Nc2ccccc2)s1`, the growth in the experiment on HCT-15 colon was 41.9%; in the experiment on HT29 colon, 31.5%; with SNB-75 CNS it was 26.6%; in the experiment with SNB-19 CNS, 85.1%; in the experiment with U251 CNS, 47.6%; with PC-3 prostate, 82.1%. The growth in the experiment on SK-MEL-5 melanoma is 79.7%; with UACC-62 melanoma, 59.8%; in the experiment on SK-MEL-28 melanoma, 89%; in the experiment on SK-MEL-2 melanoma, 64.9%; in the experiment with EKVX NSCLC, 82.3%; in the experiment with SN12C renal it was 103%. The growth in the experiment on UO-31 renal was 73.4%; in the experiment with TK-10 renal it was 95.1%; in the experiment on ACHN renal, 92.9%; in the experiment on CAKI-1 renal, 62.8%; with A498 renal it was 70.2%; in the experiment with CCRF-CEM leukemia, 69.7%. Further, the growth in the experiment with MOLT-4 leukemia is 53.5%.
Consider `CN1CCN(Cc2ccc(NC(=O)c3cncc(C#Cc4c(N)ncc5ccccc45)c3)cc2C(F)(F)F)CC1`, for which the growth in the experiment with HCT-15 colon is -71.7% (active); in the experiment on HT29 colon, -70.1% (active); in the experiment on SNB-75 CNS it was -94.4% (active); in the experiment on SNB-19 CNS, -82% (active); with U251 CNS, -98.7% (active); in the experiment with PC-3 prostate, -57.8% (active). The growth with SK-MEL-5 melanoma was -91.9% (active); with UACC-62 melanoma, -93.8% (active); with LOX IMVI melanoma, -94.3% (active); in the experiment with SK-MEL-28 melanoma, -83.2% (active); with SK-MEL-2 melanoma it was -79.2% (active); in the experiment on EKVX NSCLC, -34.8% (active). Moreover, the growth with SN12C renal is -97.4% (active); in the experiment on UO-31 renal, -78.8% (active); with TK-10 renal, -97.6% (active); with ACHN renal, -91.5% (active); with CAKI-1 renal it was -66.2% (active); in the experiment on A498 renal it was -63.2% (active). For the same compound, the growth in the experiment on CCRF-CEM leukemia is -7.03% (active); with MOLT-4 leukemia it was -41.3% (active).
With `O=C1NCCS(=O)(=O)/C1=C\C=C\c1cccc(C(F)(F)F)c1`, the growth is 10.2% in the experiment on HCT-15 colon; 16.8% in the experiment with HT29 colon; 71.2% with SNB-75 CNS; 49.6% in the experiment with SNB-19 CNS; 36% in the experiment on U251 CNS; 37.5% in the experiment with PC-3 prostate. The growth in the experiment with SK-MEL-5 melanoma is 34.5%; with UACC-62 melanoma, -15% (active); with LOX IMVI melanoma, -73.6% (active); in the experiment with SK-MEL-28 melanoma it was 28.7%; with SK-MEL-2 melanoma, 54.8%; in the experiment with EKVX NSCLC it was 82.3%. Further, the growth in the experiment on SN12C renal was 24.3%; with UO-31 renal, 26.8%; in the experiment with TK-10 renal it was 33.6%; in the experiment on ACHN renal, 12.7%; in the experiment on CAKI-1 renal, 55.4%; in the experiment with A498 renal it was 56.9%. In addition, the values for the growth in the experiment on CCRF-CEM leukemia and in the experiment on MOLT-4 leukemia were 0.774% (active) and 8.72% (active), respectively.
